Source: PubChem BioAssay (NCATS)
Results filed as inconclusive are left out. The source made the active and inactive calls. Unless noted, how the calls were made is not given here.

Tests used:
[1] = qHTS profiling of the MIPE4 collection as inhibitors of Plasmodium falciparum (HB3) proliferation (AID 743347);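 further: plate controls were DMSO vehicle wells for no effect and artemisinin wells for full effect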; details: P. falciparum HB3 in erythrocytes, SYBR Green DNA, 72 h; at 28.5 µM (top of the series) unless noted
How it was run: (§1)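 Parasite DNA was quantified by SYBR Green I fluorescence (ex 485, em 535 nm) after overnight lysis in saponin/Triton buffer at room temperature. Cultures at 0.3% parasitemia and 2.5% hematocrit were first exposed to compound for 72 h at 37 C; signals were normalised to artemisinin (0.29 uM) and vehicle wells.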

[2] = High-throughput drug toxicity screening in the BPDCN cell line Gen2.2 (AID 1224824); details: Gen2.2 BPDCN cells; at 45.8 µM (top of the series) unless noted;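 further: cells exposed to compounds for 48 h before reading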
How it was run: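 Gen2.2, 500 cells/well, phenol red-free RPMI/10% FBS/Pen-Strep; 48 h cpd, 37 °C/5% CO2; CTG lum, 15 min RT. Norm: DMSO = 100%, bortezomib 9.2 uM final = 0%.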

[3] = High-throughput drug toxicity screening in the BPDCN cell line Cal-1 (AID 1224825); details: Cal-1 BPDCN cell viability, qHTS; at 45.8 µM (top of the series) unless noted;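 further: cells exposed to compounds for 48 h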
How it was run: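 Percent activity derived from CellTiter-Glo luminescence, scaling DMSO to 100% and 9.2 uM final bortezomib to 0%. BPDCN Cal-1 cells (500/well, RPMI plus 10% FBS) incubated with compounds 48 hours at 37C before reading.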

[4] = qHTS assay for measurement of the activity of small molecule inhibitors on Zika virus induced Caspase-3 activity in human iPSC derived neural progenitor cells (hNPCs) (AID 1224857; active means well fitted inhibition curve with a large enough effect; further: nearly all actives have a fitted effect of over 65% in size; further: potency means the concentration at half of the fitted maximal effect)
How it was run: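 Percent inhibition of virus-induced caspase-3/7 luminescence (Caspase-Glo), scaled between uninfected cells and Zika-infected cells. hNPCs received compound 1 hr before ZIKV at 2 FFU/cell, with 6 hours infection at 37 C.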

[5] = qHTS assay for measurement of the activity of small molecule inhibitors on Zika virus induced Caspase-3 activity in human astrocytoma cells (AID 1224859; active means well fitted inhibition curve with a large enough effect;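 further: plate controls were ZIKV-infected untreated cells for no effect and uninfected cells for full effect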)
How it was run: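 Luminescent caspase-3/7 read-out (30 min reagent, room temperature) in human SNB-19 cells infected 6 h with ZIKV (2 FFU/cell) after 1 h compound pre-incubation; Data were normalised to uninfected and infected wells.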

[6] = qHTS profiling of the MIPE4 collection as inhibitors of Plasmodium falciparum (DD2) proliferation (AID 743345); details: P. falciparum Dd2 in erythrocytes, SYBR Green DNA, 72 h; at 28.5 µM (top of the series) unless noted
How it was run: as §1

[7] = qHTS profiling of the MIPE4 collection as inhibitors of Plasmodium falciparum (DD2) proliferation (Rep 2) (AID 743346); details: P. falciparum Dd2 in erythrocytes, SYBR Green DNA, 72 h; at 28.5 µM (top of the series) unless noted
How it was run: as §1

[8] = qHTS profiling of the MIPE4 collection as inhibitors of Plasmodium falciparum (3D7) proliferation (AID 743344);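 further: scaled between DMSO vehicle wells and 0.29 µM artemisinin as full inhibition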; details: P. falciparum 3D7 in erythrocytes, SYBR Green DNA fluorescence, 72 h; at 28.5 µM (top of the series) unless noted
How it was run: as §1

| Structure (SMILES) | growth, % of control [1] [%] | cell viability, % of control (lower = more cytotoxic) [2] [%] | viability (% of control) [3] [%] | Potency [4] | Potency [5] | parasite growth remaining, % of DMSO control (lower = more inhibition) [6] [%] | parasite growth, % of control (lower = inhibition) [7] [%] | parasite growth, % of DMSO control [8] [%] |
| --- | --- | --- | --- | --- | --- | --- | --- | --- |
| COc1ccc(CCC(=O)Nc2nc3ccc(Cl)cc3s2)cc1OC | 28.3 | 135 | 98.2 | inactive | inactive | – | – | – |
| CNC(=O)[C@H](Cc1ccccc1)NC(=O)[C@H](CC(C)C)[C@H](CSc1cccs1)C(=O)NO | 4.59 | 63.4 | 56.4 | inactive | inactive | 8.14 | 11.7 | – |
| CCNC(=O)Nc1ccc(Oc2ncnc(N)c2C=NOC)cc1Cl | 50.6 | 52.6 | 17 | inactive | inactive | 81.9 | 67 | – |
| C#CCN(C)CC1=Cc2ccccc2Oc2ccccc21 | 25.1 | 124 | 98 | inactive | inactive | – | 63.1 | 51.9 |
| COc1ccc2c(c1)CC[C@H]1[C@@H]2CC[C@]2(C)[C@@H](NCCCCCCN3C(=O)C=CC3=O)CC[C@H]12 | – | 154 | 43 | inactive | inactive | 95.3 | – | – |
| O=C(CC12CC3CC(CC(C3)C1)C2)Nc1cccc2nc(NCCNCCO)ccc12 | 4.24 | 5.97 | 5.92 | inactive | inactive | – | 15.5 | 4.99 |
| O[C@@H](COc1cccc2ncccc12)CN1CCN(C2c3ccccc3[C@@H]3[C@H](c4ccccc42)C3(F)F)CC1 (some centres not stated) | 63.5 | 4.83 | 6.33 | 26.4 µM (active) | inactive | 65.6 | 54.1 | – |
| NC1(C(=O)N[C@@H](CCO)c2ccc(Cl)cc2)CCN(c2ncnc3[nH]ccc23)CC1 | 97.9 | 6.91 | 27.4 | inactive | inactive | – | 24.5 | 32.2 |
| COc1cc(Cl)cn2c(-c3cccc(NC4CNC4)n3)cnc12 | 42.7 | 91.4 | 5.98 | inactive | inactive | – | 33.2 | 39.6 |
| COC(=O)[C@H](c1ccccc1Cl)N1CCc2sccc2C1 | 24.3 | 95.6 | 91.3 | inactive | inactive | 79 | 22.1 | – |
| c1cc(OCCN2CCCCC2)cc(-c2n[nH]c3ccc(-c4ncn[nH]4)cc23)c1 | – | 107 | 20.5 | inactive | inactive | 9.76 | 9.96 | – |
